Compounds without any hit were thinned out: in the full panel of roughly 83,000, 20% have a hit.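 96-well plates, one dose, 48 hours. Percent growth reported; active if below 10.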 A number with no mark means an inactive call. Active and inactive are the calls of the source.
Columns and labels:
Assay in all cases: NCI-60 one-dose screen, 48 h (100 = growth as untreated, 0 = no growth, -100 = all killed)
Conditions in all cases: 10 µM unless noted
[1] = test system: NCI-H23 lung
[2] = test system: NCI-H226 lung
[3] = test system: NCI-H322M lung
[4] = test system: HOP-62 NSCLC
[5] = test system: NCI-H460 lung
[6] = test system: HOP-92 NSCLC
[7] = test system: NCI-H522 lung
[8] = test system: A549/ATCC NSCLC
[9] = test system: 786-0 renal
[10] = test system: COLO 205 colon
[11] = test system: DU-145 prostate
[12] = test system: K-562 leukemia
[13] = test system: MALME-3M melanoma
[14] = test system: MDA-MB-231 breast
[15] = test system: SF-268 CNS
[16] = test system: SF-295 CNS
[17] = test system: SF-539 CNS
[18] = test system: M14 melanoma

SMILES | growth [1] | growth [2] | growth [3] | growth [4] | growth [5] | growth [6] | growth [7] | growth [8] | growth [9] | growth [10] | growth [11] | growth [12] | growth [13] | growth [14] | growth [15] | growth [16] | growth [17] | growth [18]
COc1ccc(OC)c(/C=C2\Oc3cc(OCCN4CCCC4)ccc3C2=O)c1 | 87.7% | 104% | 97.4% | 87.2% | 99.1% | 92.3% | 103% | 103% | 93.9% | 97.9% | 96.5% | 3.51% (active) | 104% | 84.6% | 93.7% | 101% | 84.7% | 98.4%
CSc1nc(-c2cc3ccccc3o2)cc(-c2ccc(Cl)cc2)c1C#N | 44.8% | 39.1% | 82.2% | 69.8% | 24% | 10.3% | 25.6% | 32% | 90.3% | 42.7% | 68.5% | 63.4% | 89.3% | 27.8% | 51.7% | 9.92% (active) | -7.47% (active) | 67.6%
COc1ccc(NC(=S)/N=c2\oc3c(OC)cccc3cc2-c2cc3ccccc3[nH]2)cc1 | 70.1% | 58.8% | 80.8% | 37.6% | 69.8% | -9.96% (active) | 86.3% | 85.2% | 65% | 101% | 62.6% | 81.4% | 63.5% | 42.2% | 73% | 84.6% | 26.4% | 93.5%
O=C1CCCCC=C1C[N+](=O)[O-] | 91.5% | 86.3% | 105% | 107% | 102% | 90% | -12.3% (active) | 121% | 102% | 43% | 106% | 27.8% | 73.2% | 107% | 94.2% | 97.7% | 101% | 91.3%
CC(C)(C)c1cc(-c2nc3ccc(N4CCN(CCO)CC4)cc3[nH]2)cc(C(C)(C)C)c1O | 96.3% | 99% | 82.3% | 72.6% | 4.48% (active) | 45.2% | 74% | 43.1% | 52% | -57.2% (active) | 70.5% | -24.2% (active) | -26.4% (active) | 39.2% | 68.3% | 98.2% | 55.3% | -40.5% (active)
CCN1C(=O)N(CC)C2C1NN=c1s/c(=C\c3cccc(F)c3)c(=O)n12 (stereo not drawn) | 33.9% | 105% | 49.6% | 42.2% | 1.33% (active) | 29.6% | -0.955% (active) | 27% | 12.2% | -5.47% (active) | 5.59% (active) | 8.99% (active) | 48.7% | 25.8% | 58.3% | 9.94% (active) | -9.53% (active) | 47.6%
